Measurements from PubChem BioAssay (Tox21).
Results filed as inconclusive are left out. Activity calls are given as the source filed them. Unless noted, calls come from the whole dose curve; as a rule, active = well fitted curve in the direction sought with a large enough effect in the repeat runs; inconclusive = weak or mixed curves; inactive = no such curve, though single readings can be large; an effect the other way counts as inactive or inconclusive.

Tests used:
[1] = qHTS assay to identify small molecule agonists of the vitamin D receptor (VDR) signaling pathway - cell viability counter screen (AID 743224); note: series mostly up to about 63 µM; nearly all actives have a fitted effect of over 50% in size
Procedure, shortened: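 Cells: VDR-bla, 2,000/well, settled 4 h. Treatment: compounds in DMSO, 16 h, 37C/5% CO2. Readout: CellTiter-Glo luminescence after 30 min RT.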

[2] = qHTS assay to identify small molecule antagonists of the vitamin D receptor (VDR) signaling pathway - cell viability counter screen (AID 743225); note: nearly all actives have a fitted effect of over 50% in size
Procedure, shortened: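 VDR-UAS-bla HEK 293T cells were plated and incubated 4 h at 37C, then dosed with compound plus 3 nM (final) 1-alpha,25-dihydroxyvitamin D3 for 16 h. After the 2 h beta-lactamase read, viability in the same wells was read as CellTiter-Glo luminescence after 30 min at room temperature.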

[3] = qHTS assay to identify small molecule agonists of the NFkB signaling pathway - cell viability counter screen (AID 1159515; calls by dose curve; note: series mostly up to about 61 µM; nearly all actives have a fitted effect of over 55% in size)
Procedure, shortened: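 Cells are seeded (2,000 NFkB-bla ME-180 per well), rested overnight, and dosed with DMSO-dissolved compounds for 5 hr at 37 C. Viability is then read by CellTiter-Glo luminescence after 30 min at room temperature.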

[4] = qHTS assay to identify small molecule agonists of the endoplasmic reticulum stress response signaling pathway (AID 1159516; active = well fitted activation curve with a large enough effect in the signal ratio in the repeat runs, not every such curve was filed as active; the % refers to the signal ratio)
Procedure, shortened: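 Cells are seeded at 1,500 per well and incubated overnight. Compounds in DMSO are added for 5 hr at 37 C, then beta-lactamase FRET substrate for 2 hr at room temperature, and fluorescence at 460 and 530 nm is measured.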

[5] = qHTS assay to identify small molecule agonists of the endoplasmic reticulum stress response signaling pathway - cell viability counter screen (AID 1159517; calls by dose curve;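 note: HeLa cells carrying an ER stress response element beta-lactamase reporter; series mostly up to about 61 µM; nearly all actives have a fitted effect of over 50% in size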)
Procedure, shortened: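 ESRE-bla HeLa cells (1,500/well) were plated overnight at 37 C and exposed to compounds for 5 hr. After the 2 hr beta-lactamase substrate read, CellTiter-Glo went into the same wells, and luminescence was read after 30 min at room temperature.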

[6] = qHTS assay to identify small molecule antagonists of the retinoid-related orphan receptor gamma (ROR-gamma) signaling pathway - cell viability counter screen (AID 1159520); note: nearly all actives have a fitted effect of over 50% in size
Procedure, shortened: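 Cytotoxicity was read from cellular ATP (CellTiter-Glo luminescence) after 16 hr at 37 C with 1 uM doxycycline induction. The inducer was added 2 hr after compound transfer to Tet-on ROR gamma CHO cells.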

[7] = target: Nuclear receptor ROR-gamma (Homo sapiens) (UniProt P51449); assay: qHTS assay to identify small molecule antagonists of the retinoid-related orphan receptor gamma (ROR-gamma) signaling pathway (AID 1159521)
Procedure, shortened: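 Tet-on ROR-gamma CHO cells with ROR response element-luciferase reporter; compounds added 2 hr before 1 uM doxycycline induction, then 16 hr at 37 C. Antagonism scored as decreased ONE-Glo luminescence.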

[8] = qHTS assay to identify small molecule agonists of the AP-1 signaling pathway - cell viability counter screen (AID 1159525; calls by dose curve; note: nearly all actives have a fitted effect of over 55% in size)
Procedure, shortened: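 Intracellular ATP by Cell Titer Glo luminescence (30 min, RT) in the same ME-180 AP-1-bla wells after the 5 h compound exposure at 37 °C. Normalised to tetra n-octyl ammonium bromide and DMSO controls.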

[9] = qHTS assay to identify small molecule agonists of the AP-1 signaling pathway (AID 1159526; calls by dose curve)
[10] = target: Retinoic acid receptor RXR-alpha (Homo sapiens) (UniProt P19793); assay: qHTS assay to identify small molecule agonists of the RXR signaling pathway (AID 1159527; calls by dose curve; note: nearly all actives have a fitted effect of over 35% in size; note: potency is the fitted concentration of half-maximal effect)
Retinoic acid receptor RXR-alpha (Homo sapiens), sequence (P19793 whole entry, looked up): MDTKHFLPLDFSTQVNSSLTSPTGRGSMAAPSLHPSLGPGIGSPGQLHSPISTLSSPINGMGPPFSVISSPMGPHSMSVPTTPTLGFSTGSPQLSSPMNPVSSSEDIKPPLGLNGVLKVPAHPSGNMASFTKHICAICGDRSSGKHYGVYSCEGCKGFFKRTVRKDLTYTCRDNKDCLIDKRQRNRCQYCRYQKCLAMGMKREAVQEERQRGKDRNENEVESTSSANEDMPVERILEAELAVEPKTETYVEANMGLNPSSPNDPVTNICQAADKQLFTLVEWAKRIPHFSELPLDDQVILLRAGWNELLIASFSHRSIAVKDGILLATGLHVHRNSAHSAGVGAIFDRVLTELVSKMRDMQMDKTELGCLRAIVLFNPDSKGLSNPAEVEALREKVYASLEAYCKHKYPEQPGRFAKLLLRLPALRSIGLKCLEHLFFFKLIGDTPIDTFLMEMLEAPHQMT
Procedure, shortened: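 GeneBLAzer RXR-alpha-UAS-bla HEK 293T cells in 2% charcoal-stripped FBS medium were exposed to compounds for 16 hr at 37 C in agonist mode. Beta-lactamase reporter read as 460/530 nm FRET ratio after 2 hr substrate loading.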

[11] = qHTS assay to identify small molecule agonists of the RXR signaling pathway - cell viability counter screen (AID 1159529)
Procedure, shortened: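 RXR-alpha-UAS-bla HEK 293T cells in medium with 2% charcoal-stripped FBS were pre-incubated 5 hr, then compound-treated 16 hr at 37 C. Viability was read by CellTiter-Glo luminescence in the same wells as the beta-lactamase assay, with tetraoctyl ammonium bromide as positive control.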

[12] = qHTS assay to identify small molecule antagonists of the retinoid acid receptor (RAR) signaling pathway - cell viability counter screen (AID 1159551); note: nearly all actives have a fitted effect of over 35% in size
Procedure, shortened: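 Cells (C3RL4) are plated, incubated overnight, dosed with compound in DMSO, then given retinol at 1 uM final. After 6 h at 37 C, CellTiter-Glo is added and luminescence read following 30 min at room temperature.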

[13] = qHTS assay to identify small molecule antagonists of the retinoic acid receptor (RAR) signaling pathway (AID 1159552; note: nearly all actives have a fitted effect of over 50% in size)
Procedure, shortened: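 Retinol signaling pathway inhibitors screened in C3RL4 RARE-luciferase reporter cells seeded overnight at 37 C, then compounds added with 1 uM (final) retinol as pathway substrate. After 6 hr at 37 C, luciferase luminescence read after 30 min at room temperature.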

[14] = qHTS assay to identify small molecule agonists of the retinoic acid receptor (RAR) signaling pathway (AID 1159553); note: potency is the fitted concentration of half-maximal effect
Procedure, shortened: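 Seed C3RL4 reporter cells at 1,000 per well and incubate overnight at 37 C. Add compounds in DMSO, incubate 6 hr. Add luciferase reagent, wait 30 min at room temperature, read luminescence.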

[15] = qHTS assay to identify small molecule antagonists of the estrogen related receptor (ERR) signaling pathway - cell viability counter screen (AID 1224818); note: series mostly up to about 46 µM
Procedure, shortened: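 ERR cells, 2,000/well; 6 h settle at 37 C/5% CO2; compound pin transfer (DMSO); 17.5 h at 37 C; CellTiter-Fluor, 30 min, fluorescence read.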

[16] = qHTS assay to identify small molecule antagonists of the estrogen related receptor (ERR) signaling pathway (AID 1224819)
Procedure, shortened: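 qHTS in ERR cells, 2,000/well, 1536 format. Cpd (DMSO) added after 6 h settle, 18 h 37 C. One-Glo luminescence, 30 min RT.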

[17] = qHTS assay to identify small molecule agonists of the estrogen related receptor (ERR) signaling pathway (AID 1224820)
Procedure, shortened: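 An ERR cell line provided by NTP was seeded at 2,000 cells per well and allowed to settle for 6 h before compounds in DMSO were added. After 18 h at 37 C, luciferase activity was measured by One-Glo luminescence.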

[18] = qHTS assay to identify small molecule antagonists of the estrogen related receptor signaling pathway with the pleiotropic PPARgamma coactivator (PGC) cell viability counter screen (AID 1224822;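 note: series mostly up to about 46 µM; viability read after 17.5 h compound exposure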)
Procedure, shortened: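 Multiplexed viability counter screen run in PGC/ERR cells treated with compounds for 17.5 h at 37 C; live-cell protease signal measured by CellTiter-Fluor fluorescence.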

Measured: Potency

CN(C)N
not listed: [15] | [16] | [17] | [18]
inactive: all other assays above

Cc1cccc(C)c1NC1=NCCCS1
inactive: all assays above

CCCCCl
not listed: [15] | [16] | [17] | [18]
inactive: all other assays above

FC(Cl)(Cl)C(F)(Cl)Cl
not listed: [15] | [16] | [17] | [18]
inactive: all other assays above

C=CCc1ccccc1O
not listed: [15] | [16] | [17] | [18]
inactive: all other assays above

Cc1nnc(-c2ccccc2)c(=O)n1N
not listed: [1] | [15] | [16] | [17] | [18]
inactive: all other assays above

CCOP(=S)(OCC)Oc1ccc(S(C)=O)cc1 (stereo not drawn)
not listed: [15] | [16] | [17] | [18]
inactive: all other assays above

O=C1CC[C@@]2(O)[C@H]3Cc4ccc(O)c5c4[C@@]2(CCN3CC2CC2)[C@H]1O5
not listed: [1] | [2] | [15] | [16] | [17] | [18]
inactive: all other assays above

N#CC(C#N)=Cc1ccc(O)c(O)c1
active: [14] 26.6 µM
not listed: [16] | [17]
inactive: all other assays above

OCCCl
active: [10] 19.5 µM
not listed: [15] | [16] | [17] | [18]
inactive: all other assays above

C=CCSSCC=C
not listed: [15] | [16] | [17] | [18]
inactive: all other assays above

CCOC(=O)c1cncn1C(C)c1ccccc1 (stereo not drawn)
not listed: [1] | [2] | [15] | [16] | [17] | [18]
inactive: all other assays above

CN[C@@H](C)[C@H](O)c1ccccc1
not listed: [15] | [16] | [17] | [18]
inactive: all other assays above

O=C(O)COc1cc(Cl)c(Cl)cc1Cl
active: [10] 24.6 µM
not listed: [15] | [16] | [17] | [18]
inactive: all other assays above

CCC1(CCC(C)C)C(=O)NC(=O)NC1=O
not listed: [15] | [16] | [17] | [18]
inactive: all other assays above

Nc1ccccc1C(=O)OCC(O)CO (stereo not drawn)
not listed: [15] | [16] | [17] | [18]
inactive: all other assays above

N#CC1(N=NC2(C#N)CCCCC2)CCCCC1
not listed: [15] | [16] | [17] | [18]
inactive: all other assays above

Cc1nc(N(C)C)nc(OC(=O)N(C)C)c1C
not listed: [15] | [16] | [17] | [18]
inactive: all other assays above
